Test results as given in PubChem BioAssay AID1159580 (chemical genetic matrix, 2015).
Where “and” joins values, the source holds several entries; their conditions need not be identical. Equal entries are not always repeated. The whole screen tested about 5,500 compounds, of which about 2,000 (36%) were called active. Roughly 18% stayed inconclusive and do not appear here. No stated cut-off is given here; in the data, active means normalized growth mostly below about 0.91 (no sharp cut-off); inconclusive means no clear call, values can overlap the other calls; inactive means mostly above about 0.92. The list shows a part of the results.

Test: chemical genetic growth profiling, strain panel (AID 1159580);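 further: tested at 20 µM; growth read once vehicle control cultures reached saturation at 30 °C; 1 = growth at the plate median or of vehicle wells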
Details: S. cerevisiae deletion strains, growth OD

Measured: normalized growth

O=c1cccc2n1CC1CC2CN2CCCC[C@@H]12 (some centres undefined)
inactive: locus YAL013W, strain DEP1, stronger effect = lower value 0.999 | locus YAL021C, strain ccr4, stronger effect = lower value 0.999 | locus YAL026C, strain drs2, stronger effect = lower value 0.983 | locus YAL030W, strain snc1, stronger effect = lower value 0.979 | locus YBL061C, strain skt5, stronger effect = lower value 0.983 | locus YBR009C, strain hhf1, stronger effect = lower value 0.947 | locus YBR021W, strain FUR4, stronger effect = lower value 1.01 | locus YBR023C, strain chs3, stronger effect = lower value 0.974 | locus YBR171W, strain sec66, stronger effect = lower value 0.974 | locus YBR229C, strain ROT2, stronger effect = lower value 0.953 | locus YBR231C, strain swc5, stronger effect = lower value 0.97 | locus YBR279W, strain paf1, stronger effect = lower value 0.988 | locus YCL011C, strain gbp2, stronger effect = lower value 0.983 | locus YCL016C, strain dcc1, stronger effect = lower value 0.976 | locus YCL029C, strain bik1, stronger effect = lower value 0.974 | locus YCL061C, strain MRC1, stronger effect = lower value 0.985 | locus YCL069W, strain vba3, stronger effect = lower value 0.98 | locus YCR088W, strain abp1, stronger effect = lower value 0.973 | locus YDL005C, strain med2, stronger effect = lower value 0.982 | locus YDL035C, strain GPR1, stronger effect = lower value 1 | locus YDL040C, strain nat1, stronger effect = lower value 0.961 | locus YDL074C, strain BRE1, stronger effect = lower value 1.01 | locus YDL101C, strain DUN1, stronger effect = lower value 0.992 | locus YDL134C, strain PPH21, stronger effect = lower value 0.989 | locus YDL185W, strain tfp1, stronger effect = lower value 0.971 | locus YDL192W, strain arf1, stronger effect = lower value 0.99 | locus YDR001C, strain nth1, stronger effect = lower value 0.968 | locus YDR069C, strain doa4, stronger effect = lower value 0.982 | locus YDR101C, strain arx1, stronger effect = lower value 1.03 | locus YDR137W, strain rgp1, stronger effect = lower value 0.994 | locus YDR150W, strain NUM1, stronger effect = lower value 0.992 | locus YDR159W, strain sac3, stronger effect = lower value 0.938 | locus YDR162C, strain NBP2, stronger effect = lower value 0.987 | locus YDR195W, strain ref2 0.946 | locus YDR297W, strain sur2, stronger effect = lower value 0.977 | locus YDR318W, strain mcm21, stronger effect = lower value 0.978 | locus YDR334W, strain swr1, stronger effect = lower value 0.978 | locus YDR335W, strain msn5, stronger effect = lower value 0.987 | locus YDR388W, stronger effect = lower value 0.985 | locus YDR392W, strain spt3, stronger effect = lower value 0.876 | locus YDR502C, strain sam2, stronger effect = lower value 0.981 | locus YEL003W, strain gim4, stronger effect = lower value 0.985 | locus YEL037C, strain rad23, stronger effect = lower value 0.983 | locus YEL061C, strain CIN8 (second series), stronger effect = lower value 0.974 | locus YEL061C, strain CIN8, stronger effect = lower value 0.991 | locus YER015W, strain faa2, stronger effect = lower value 0.976 | locus YER016W, strain bim1, stronger effect = lower value 0.971 | locus YER110C, stronger effect = lower value 0.972 | locus YER111C, strain swi4, stronger effect = lower value 0.977 | locus YER155C, strain BEM2 (second series), stronger effect = lower value 0.973 | locus YER155C, strain BEM2, stronger effect = lower value 1 | locus YER167W, strain BCK2, stronger effect = lower value 0.987 | locus YFR010W, strain ubp6, stronger effect = lower value 0.972 | locus YGL078C, strain dbp3, stronger effect = lower value 0.991 | locus YGL086W, strain mad1, stronger effect = lower value 1.04 | locus YGL167C, strain pmr1, stronger effect = lower value 0.968 | locus YGL173C, strain kem1, stronger effect = lower value 0.981 | locus YGL227W, strain vid30, stronger effect = lower value 0.974 | locus YGL240W, strain doc1, stronger effect = lower value 0.962 | locus YGL248W, strain PDE1, stronger effect = lower value 0.986 | locus YGL253W, strain hxk2, stronger effect = lower value 0.982 | locus YGR135W, strain pre9, stronger effect = lower value 0.982 | locus YGR229C, strain SMI1, stronger effect = lower value 0.993 | locus YGR252W, strain gcn5, stronger effect = lower value 0.968 | locus YHR013C, strain ard1, stronger effect = lower value 0.928 | locus YHR027C, strain rpn1, stronger effect = lower value 0.982 | locus YHR030C, strain SLT2, stronger effect = lower value 0.996 and 1.02 | locus YHR079C, strain IRE1 (second series), stronger effect = lower value 0.986 | locus YHR079C, strain IRE1, stronger effect = lower value 1.02 | locus YHR094C, strain hxt1, stronger effect = lower value 0.967 | locus YHR129C, strain ARP1, stronger effect = lower value 0.983 | locus YHR142W, strain chs7, stronger effect = lower value 1 | locus YHR200W, strain rpn10, stronger effect = lower value 0.975 | locus YIL066C, strain RNR3, stronger effect = lower value 0.987 | locus YIL073C, strain SPO22, stronger effect = lower value 0.967 | locus YIL125W, strain kgd1, stronger effect = lower value 0.986 | locus YIR030C, strain dcg1, stronger effect = lower value 0.984 | locus YJL092W, strain hpr5, stronger effect = lower value 0.981 | locus YJL095W, strain BCK1 (second series), stronger effect = lower value 0.978 | locus YJL095W, strain BCK1, stronger effect = lower value 1 and 1.01 | locus YJL115W, strain asf1, stronger effect = lower value 0.988 | locus YJL129C, strain trk1, stronger effect = lower value 0.982 | locus YJL134W, strain LCB3, stronger effect = lower value 0.983 | locus YJL154C, strain vps35, stronger effect = lower value 0.98 | locus YJL164C, strain tpk1, stronger effect = lower value 0.984 | locus YJL166W, strain qcr8, stronger effect = lower value 1.01 | locus YJL168C, strain set2, stronger effect = lower value 0.99 | locus YJL187C, strain SWE1 (second series), stronger effect = lower value 0.995 | locus YJL187C, strain SWE1, stronger effect = lower value 0.99
